{"source": "the supplement of paper PMC4894684", "note": "Structures can show the parent of a compound that is named as a salt. ± gives the standard deviation of the averaged measurements.", "data": [{"test_system": "Toxoplasma gondii RH (in HFF)", "test": "parasite growth relative to the screen mean (all compounds = 100%); higher = less inhibition of parasite growth", "conditions": "5 µM; 72 h; oxygen 21 %", "method_in_brief": "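Growth values are relative to the mean of the whole screen and averaged over duplicate screens, with all compounds together set to 100%. Parasites (RH β-Gal–GFP Toxoplasma, MOI 1:5) were added within 2 h of pinning compounds at 5 µM final onto confluent human foreskin fibroblasts and grown 72 h at 21% O2. Parasite number came from CPRG β-Gal readings against in-plate standard curves.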", "units": {"parasite growth": "%"}, "values": [{"smiles": "CCS(=O)(=O)N(C)[C@H]1c2cc(C#N)ccc2OC(C)(C)[C@@H]1O", "note": "(racemic) [Chromanol 293B]", "parasite growth": "142 ± 10"}, {"smiles": "CCCCCCN(CCCCCC)C(=O)Cc1c(-c2ccc(F)cc2)[nH]c2ccccc12", "parasite growth": "151 ± 28"}, {"smiles": "O=C(/C=C/c1ccccc1)NC(NC(=S)Nc1cccc2cccnc12)C(Cl)(Cl)Cl", "note": "(centres undefined) [Salubrinal]", "parasite growth": "86.2 ± 17"}, {"smiles": "O=c1[nH]nc(Sc2ncc([N+](=O)[O-])s2)n1-c1ccc2c(c1)OCCO2", "parasite growth": "130 ± 46"}, {"smiles": "CC(C)NCC(O)c1ccc(O)c(O)c1", "note": "(centres undefined) [Isoproterenol hydrochloride]", "parasite growth": "172 ± 14"}, {"smiles": "CC(=O)OCCNC(=O)c1cccnc1", "note": "[N-[2-(Acetoxy)ethyl]-3-pyridinecarboxamide]", "parasite growth": "117 ± 13"}, {"smiles": "COC(=O)/C=C/c1cc(O)ccc1O", "note": "[Methyl 2,5-dihydroxycinnamate]", "parasite growth": "126 ± 30"}, {"smiles": "Cc1ccc(CC2(O)CCN(CCOc3ccc(O)cc3)CC2)cc1", "parasite growth": "111 ± 35"}, {"smiles": "CCN(CC)c1ccc(/C=N/NC(=O)c2ccc(O)cc2)cc1", "parasite growth": "115 ± 28"}, {"smiles": "CNS(=O)(=O)Cc1ccc2[nH]cc(CCN(C)C)c2c1", "note": "[Sumatriptan succinate]", "parasite growth": "76.2 ± 11"}, {"smiles": "CCSC(=N)N", "note": "[EIT hydrobromide]", "parasite growth": "166 ± 23"}, {"smiles": "[O-][S+](c1ccccc1)c1ccc2nnnn2n1", "note": "(centres undefined)", "parasite growth": "111.89 ± 0.016"}, {"smiles": "CC1(COc2ccc(CC3SC(=O)NC3=O)cc2)CCCCC1", "note": "(centres undefined) [Ciglitazone]", "parasite growth": "100 ± 22"}, {"smiles": "COc1ccc(CC(=O)NC(/N=C(\\NC#N)Nc2cccc3ncccc23)C(C)(C)C)cc1OC", "note": "(centres undefined)", "parasite growth": "123 ± 17"}, {"smiles": "Cn1nnc2c(C(N)=O)ncn2c1=O", "note": "[Temozolomide]", "parasite growth": "89.4 ± 4.9"}, {"smiles": "N=C(N)c1ccc(N2CCN(C3CCN(CC(=O)O)CC3)CC2)cc1", "parasite growth": "128 ± 33"}, {"smiles": "CCOC(=O)[C@]12CC1/C(=N\\O)c1ccccc1O2", "note": "(some centres undefined)", "parasite growth": "83 ± 23"}, {"smiles": "N#Cc1cc2nc(O)c(O)nc2cc1[N+](=O)[O-]", "note": "[CNQX disodium salt]", "parasite growth": "133 ± 37"}, {"smiles": "CCN(CC)CCOC(=O)C1(c2ccc([N+](=O)[O-])cc2)CCCC1", "note": "[Nitrocaramiphen hydrochloride]", "parasite growth": "99.3 ± 34"}, {"smiles": "C[C@@H](CN1CCC(n2c(=O)[nH]c3cc(Cl)ccc32)CC1)NC(=O)c1ccc2ccccc2c1", "parasite growth": "5.93 ± 2.3"}, {"smiles": "C[N+](C)(C)CC[N+]1(C)Cc2c(Cl)c(Cl)c(Cl)c(Cl)c2C1", "note": "[Chlorisondamine diiodide]", "parasite growth": "168 ± 14"}, {"smiles": "Oc1ccc(Nc2nc(-c3ccc(Cl)cc3)cs2)cc1", "parasite growth": "26.9 ± 8"}, {"smiles": "NC(=O)c1ccc2[nH]ccc2c1", "parasite growth": "91.2 ± 12"}, {"smiles": "Nc1ccc(-c2cccc3c(=O)cc(N4CCOCC4)oc23)cc1", "parasite growth": "104 ± 7.9"}, {"smiles": "O=c1cc(N2CCNCC2)oc2c(-c3ccccc3)cccc12", "parasite growth": "150 ± 30"}, {"smiles": "COc1ccc2[nH]cc(CCNC(C)=O)c2c1", "note": "[Melatonin]", "parasite growth": "84.8 ± 3.7"}, {"smiles": "Cc1c(NC(=O)N2CCOCC2)ccc2c1c1ccccc1n2C(C)C", "parasite growth": "144 ± 4.9"}, {"smiles": "CSc1ccc2c(c1)C(N1CCN(C)CC1)Cc1ccccc1S2", "note": "(centres undefined) [Methiothepin maleate]", "parasite growth": "< 0"}, {"smiles": "Cn1cc(C2=C(c3cn(CCCSC(=N)N)c4ccccc34)C(=O)NC2=O)c2ccccc21", "note": "[Ro 31-8220 mesylate]", "parasite growth": "< 0"}, {"smiles": "CC(C)Oc1ccc2c(=O)c3cc(C(=O)O)ccc3oc2c1", "parasite growth": "81.9 ± 15"}, {"smiles": "CCCCCCCC/C=C\\CCCCCCCC(N)=O", "note": "[Oleamide]", "parasite growth": "74.8 ± 12"}, {"smiles": "Fc1ccc(-c2nc3n(c2-c2ccncc2)CCS3)cc1", "parasite growth": "< 0"}, {"smiles": "CCN1CCC[C@H]1CNC(=O)c1c(O)c(Cl)cc(Cl)c1OC", "note": "[Raclopride]", "parasite growth": "138 ± 25"}, {"smiles": "Cc1cccc(C)c1NC(=O)C[N+](C)(C)C", "parasite growth": "123 ± 18"}, {"smiles": "O=C(O)COc1ccc(OCCNC[C@H](O)COc2ccccc2)cc1", "note": "[ICI 215,001 hydrochloride]", "parasite growth": "116 ± 14"}, {"smiles": "CCCCc1nc2ccn(Cc3cccs3)c(=O)c2n1Cc1ccc(-c2ccccc2-c2nn[nH]n2)cc1", "parasite growth": "104 ± 12"}, {"smiles": "O=C(NCCCCN1CCN(c2cccc(Cl)c2Cl)CC1)c1ccc2c(c1)Cc1ccccc1-2", "parasite growth": "92.71 ± 0.75"}, {"smiles": "COc1cc([C@@H]2c3cc4c(cc3[C@@H](O[C@@H]3O[C@@H]5CO[C@@H](C)O[C@H]5[C@H](O)[C@H]3O)[C@H]3COC(=O)[C@H]23)OCO4)cc(OC)c1O", "note": "[Etoposide]", "parasite growth": "77.2 ± 18"}, {"smiles": "CCS(=O)(=O)N(C)[C@H]1c2cc(C#N)ccc2OC(C)(C)[C@@H]1O", "note": "[(-)-[3R,4S]-Chromanol 293B]", "parasite growth": "121 ± 9.2"}]}]}
